Assay results reported in the supplement of paper PMC10849652.
Targets with a hit are over-represented here; the source holds about 7,900 in all. About 0.6% of all pairs of compound and target were hits.

Legend:
Test in all cases: log2 fold change, soluble protein after heating vs DMSO (PISA); higher = thermal stabilisation; K562 cells, 10 uM, 30 min; active = over 0.2 and 3.5 SD of the protein, either way, in both replicates (recomputed)
[1] = compound: CC1=C(C=C(C=C1)NC(=O)C2=CC(=CC=C2)C(C)(C)C#N)NC3=CC4=C(C=C3)N=CN(C4=O)C
Outline: (§1)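 Soluble protein was defined as the supernatant after 21,000xg for 90 min. It came from K562 cells at 2×10^6 cells/mL given 10 μM compound for 30 min, heated in aliquots for 3 min across 48°C-58°C, pooled, and extracted in PBS with 0.5% NP-40 at 4°C, and was quantified by TMTpro 16plex LC-MS/MS with equalised channel sums. Thermal stability against control samples, from duplicates, is reported as log2 fold change.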

[2] = compound: CC1=C(C=C(C=C1)NC(=O)C2=CC(=CC=C2)N(C)C)NC(=O)C3=CC=C(C=C3)O
Outline: as §1

[3] = compound: CC1=CC=C(C=C1)SC2=C3C=C(SC3=CN=C2)C(=O)N
Outline: as §1

[4] = compound: CC1=NC(=CC=C1)C2=C(N=C(N2)C(C)(C)C)C3=CC4=NC=CN=C4C=C3
Outline: as §1

Nexturastat A = compound: CCCCN(Cc1ccc(C(=O)NO)cc1)C(=O)Nc1ccccc1 [Nexturastat A]
Outline: as §1

vemurafenib = compound: CCCS(=O)(=O)Nc1ccc(F)c(C(=O)c2c[nH]c3ncc(-c4ccc(Cl)cc4)cc23)c1F [vemurafenib]
Outline: as §1

[5] = compound: CCCS(=O)(=O)Nc1ccc(F)c(C(=O)c2c[nH]c3ncc(Cl)cc23)c1F
Outline: as §1

[6] = compound: CCCc1cc(C)[nH]c(=O)c1CNC(=O)c1cc(-c2ccnc(N3CCN(C)CC3)c2)cc2c1cnn2C(C)C
Outline: as §1

barasertib = compound: CCN(CCCOc1ccc2c(Nc3cc(CC(=O)Nc4cccc(F)c4)[nH]n3)ncnc2c1)CCOP(=O)(O)O [barasertib]
Outline: as §1

givinostat = compound: CCN(CC)Cc1ccc2cc(COC(=O)Nc3ccc(C(=O)NO)cc3)ccc2c1 [givinostat]
Outline: as §1

Measured: log2 fold change

PGK2 (UniProt P07205)
inactive: [1] 0.019 | [2] 0.058 | [3] -0.075 | [4] 0.05 | Nexturastat A 0.039 | vemurafenib -0.084 | [5] -0.051 | [6] -0.006 | barasertib -0.046

PNN (UniProt Q9H307)
Chain of UniProt Q9H307 (Q9H307 whole entry, looked up): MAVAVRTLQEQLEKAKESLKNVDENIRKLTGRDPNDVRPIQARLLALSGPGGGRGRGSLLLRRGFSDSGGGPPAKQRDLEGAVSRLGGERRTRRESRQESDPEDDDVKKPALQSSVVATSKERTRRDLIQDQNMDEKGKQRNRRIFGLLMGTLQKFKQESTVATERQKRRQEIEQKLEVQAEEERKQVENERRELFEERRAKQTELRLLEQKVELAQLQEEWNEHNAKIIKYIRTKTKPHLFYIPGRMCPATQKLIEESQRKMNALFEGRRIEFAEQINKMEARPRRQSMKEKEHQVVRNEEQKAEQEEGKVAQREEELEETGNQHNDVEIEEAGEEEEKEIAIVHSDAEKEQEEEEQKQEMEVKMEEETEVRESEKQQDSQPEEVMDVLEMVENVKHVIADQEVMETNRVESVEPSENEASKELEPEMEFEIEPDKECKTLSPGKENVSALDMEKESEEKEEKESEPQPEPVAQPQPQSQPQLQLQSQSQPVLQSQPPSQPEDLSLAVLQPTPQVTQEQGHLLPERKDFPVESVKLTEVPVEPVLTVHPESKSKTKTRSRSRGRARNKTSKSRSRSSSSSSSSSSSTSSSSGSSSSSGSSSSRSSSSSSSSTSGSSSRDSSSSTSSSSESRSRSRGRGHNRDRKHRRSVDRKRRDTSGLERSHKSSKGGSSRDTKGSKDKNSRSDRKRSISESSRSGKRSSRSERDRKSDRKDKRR
inactive: [1] -0.101 | [2] 0.084 | [3] 0.003 | [4] 0.011 | Nexturastat A 0.03 | [5] 0.04 | [6] 0.004 | givinostat 0.121 | barasertib 0.027

PI4K2B (UniProt Q8TCG2)
inactive: [1] -0.082 | [2] -0.002 | [4] -0.013 | vemurafenib 0.059 | [6] 0.144 | givinostat 0.019 | barasertib 0.146

PTGFRN (UniProt Q9P2B2)
inactive: [1] -0.044 | [2] -0.025 | [3] 0.006 | [4] -0.012 | Nexturastat A -0.021 | vemurafenib 0.013 | [5] -0.045 | [6] -0.03 | givinostat 0.007 | barasertib -0.043

PPP1R12C (UniProt Q9BZL4)
Chain of UniProt Q9BZL4 (Q9BZL4 whole entry, looked up): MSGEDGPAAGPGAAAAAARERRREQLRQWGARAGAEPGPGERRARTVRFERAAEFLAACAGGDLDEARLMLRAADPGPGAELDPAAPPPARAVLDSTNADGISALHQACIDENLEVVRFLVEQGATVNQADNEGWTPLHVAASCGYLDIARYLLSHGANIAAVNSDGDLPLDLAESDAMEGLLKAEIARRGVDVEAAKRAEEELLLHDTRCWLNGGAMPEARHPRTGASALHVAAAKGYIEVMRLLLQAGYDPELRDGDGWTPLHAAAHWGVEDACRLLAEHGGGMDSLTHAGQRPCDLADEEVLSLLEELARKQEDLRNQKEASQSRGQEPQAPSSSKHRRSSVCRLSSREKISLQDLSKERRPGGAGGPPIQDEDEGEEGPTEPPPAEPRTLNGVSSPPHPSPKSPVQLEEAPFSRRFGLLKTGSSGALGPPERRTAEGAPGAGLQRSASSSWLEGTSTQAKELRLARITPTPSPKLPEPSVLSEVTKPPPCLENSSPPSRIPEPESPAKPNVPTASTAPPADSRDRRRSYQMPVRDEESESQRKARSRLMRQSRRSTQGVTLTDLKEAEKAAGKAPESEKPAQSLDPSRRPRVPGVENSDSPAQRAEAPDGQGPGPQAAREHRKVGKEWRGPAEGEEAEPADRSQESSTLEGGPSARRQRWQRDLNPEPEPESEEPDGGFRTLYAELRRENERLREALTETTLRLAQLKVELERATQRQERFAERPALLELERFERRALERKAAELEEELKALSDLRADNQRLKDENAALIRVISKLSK
inactive: [1] -0.048 | [2] 0.027 | [3] 0.124 | Nexturastat A 0.154 | vemurafenib -0.023 | [5] 0.265 | [6] 0.04 | givinostat 0.089 | barasertib 0.112

POLR3K (UniProt Q9Y2Y1)
inactive: [1] -0.028 | [2] 0.098 | [3] 0 | [4] -0.014 | Nexturastat A -0.04 | vemurafenib -0.067 | [5] -0.066 | [6] -0.038 | givinostat -0.013 | barasertib 0.003

PTPN23 (UniProt Q9H3S7)
inactive: [1] -0.062 | [2] -0.049 | [3] -0.009 | [4] 0.002 | Nexturastat A -0.015 | vemurafenib 0.025 | [5] 0.051 | [6] 0.088 | givinostat 0.107 | barasertib 0.047

PBK (UniProt Q96KB5)
Chain of UniProt Q96KB5 (Q96KB5 whole entry, looked up): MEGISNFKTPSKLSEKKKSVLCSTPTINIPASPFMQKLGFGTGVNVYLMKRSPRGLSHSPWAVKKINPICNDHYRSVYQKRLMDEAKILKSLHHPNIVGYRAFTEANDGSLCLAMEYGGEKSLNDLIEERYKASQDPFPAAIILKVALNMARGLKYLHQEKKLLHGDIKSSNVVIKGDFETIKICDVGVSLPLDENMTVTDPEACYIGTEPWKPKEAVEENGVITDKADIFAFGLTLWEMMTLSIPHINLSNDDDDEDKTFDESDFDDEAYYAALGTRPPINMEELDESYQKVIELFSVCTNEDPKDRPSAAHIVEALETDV
inactive: [1] 0.01 | [2] -0.056 | [3] 0.069 | [4] -0.001 | Nexturastat A 0.037 | vemurafenib 0.124 | [5] 0.14 | [6] 0.144 | givinostat 0.143 | barasertib 0.145

POLB (UniProt P06746)
inactive: [1] 0.086 | [2] -0.211 | [3] 0.009 | Nexturastat A 0.189 | [5] 0.178 | givinostat -0.026

PRG4 (UniProt Q92954)
inactive: [1] -0.099 | [2] 0.034 | [4] 0.106 | Nexturastat A -0.007 | vemurafenib 0.008 | [6] -0.069 | givinostat 0.102 | barasertib -0.023

PEX5 isoform 4 (UniProt P50542)
inactive: [1] 0.089 | [2] -0.018 | Nexturastat A 0.145 | vemurafenib -0.066 | givinostat 0.127

PKM isoform 2 (UniProt P14618)
inactive: [1] -0.13 | [2] -0.082 | [3] 0.049 | [4] 0.033 | Nexturastat A 0.267 | vemurafenib 0.088 | [5] 0.094 | [6] 0.056 | barasertib -0.005

PRKD3 (UniProt O94806)
Chain of UniProt O94806 (O94806 whole entry, looked up): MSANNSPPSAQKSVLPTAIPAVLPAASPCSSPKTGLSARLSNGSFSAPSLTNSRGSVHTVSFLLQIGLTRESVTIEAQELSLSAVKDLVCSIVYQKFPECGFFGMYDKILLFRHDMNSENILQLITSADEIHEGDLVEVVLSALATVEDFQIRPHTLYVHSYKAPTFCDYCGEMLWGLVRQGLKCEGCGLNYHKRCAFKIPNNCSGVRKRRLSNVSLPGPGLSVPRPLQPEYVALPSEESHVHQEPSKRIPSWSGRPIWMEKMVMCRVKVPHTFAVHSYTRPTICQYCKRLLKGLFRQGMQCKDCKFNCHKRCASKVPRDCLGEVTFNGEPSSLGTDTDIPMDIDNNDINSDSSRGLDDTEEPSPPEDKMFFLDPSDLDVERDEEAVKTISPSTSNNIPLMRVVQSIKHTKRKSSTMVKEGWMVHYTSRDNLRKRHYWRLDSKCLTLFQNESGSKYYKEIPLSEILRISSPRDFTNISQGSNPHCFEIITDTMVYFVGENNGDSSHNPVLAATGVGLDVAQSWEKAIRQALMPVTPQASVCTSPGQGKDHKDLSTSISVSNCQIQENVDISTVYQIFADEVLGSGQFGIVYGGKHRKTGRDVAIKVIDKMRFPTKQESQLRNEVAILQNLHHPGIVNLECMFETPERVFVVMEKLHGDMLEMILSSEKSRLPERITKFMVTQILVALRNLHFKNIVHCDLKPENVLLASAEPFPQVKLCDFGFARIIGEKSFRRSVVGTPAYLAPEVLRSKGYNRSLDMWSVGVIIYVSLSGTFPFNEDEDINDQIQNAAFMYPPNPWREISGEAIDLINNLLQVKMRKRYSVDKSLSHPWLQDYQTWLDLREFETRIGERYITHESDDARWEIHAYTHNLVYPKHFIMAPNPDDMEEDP
inactive: [1] 0.096 | [2] -0.052 | [4] -0.012 | vemurafenib 0.294 | [6] 0.115 | givinostat -0.008 | barasertib 0.086

PTMA (UniProt P06454)
inactive: [1] 0.133 | [2] -0.041 | [3] 0.053 | [4] 0.213 | Nexturastat A -0.077 | vemurafenib 0.05 | [5] -0.044 | [6] -0.008 | givinostat -0.022 | barasertib -0.013

PIK3CB (UniProt P42338)
inactive: [1] -0.034 | [2] -0.009 | [3] 0.024 | [4] 0.054 | Nexturastat A 0.013 | vemurafenib 0.022 | [5] -0.001 | [6] -0.041 | givinostat 0.052 | barasertib 0.077

POGZ (UniProt Q7Z3K3)
inactive: [1] 0.037 | [2] -0.025 | [3] 0.028 | [4] 0.008 | Nexturastat A -0.127 | vemurafenib 0.122 | [5] -0.024 | givinostat -0.142

PTPA (UniProt A6PVN8)
inactive: [1] 0.062 | [2] -0.128 | [3] -0.15 | Nexturastat A -0.038 | vemurafenib -0.065 | [5] -0.11 | [6] 0.038 | barasertib 0.01
active: givinostat -0.857

PTTG1 (UniProt O95997)
Chain of UniProt O95997 (O95997 whole entry, looked up): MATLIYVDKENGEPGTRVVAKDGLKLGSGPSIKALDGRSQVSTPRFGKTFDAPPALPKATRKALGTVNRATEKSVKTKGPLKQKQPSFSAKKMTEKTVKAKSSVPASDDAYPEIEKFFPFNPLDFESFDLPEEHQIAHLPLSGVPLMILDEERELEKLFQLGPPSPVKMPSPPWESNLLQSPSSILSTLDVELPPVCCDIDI
inactive: [1] 0.007 | [2] -0.353 | [3] 0.02 | [4] -0.077 | Nexturastat A 0.098 | vemurafenib -0.081 | [5] -0.045 | [6] -0.021 | givinostat 0.068 | barasertib 0.023

PDIK1L (UniProt Q8N165)
Chain of UniProt Q8N165 (Q8N165 whole entry, looked up): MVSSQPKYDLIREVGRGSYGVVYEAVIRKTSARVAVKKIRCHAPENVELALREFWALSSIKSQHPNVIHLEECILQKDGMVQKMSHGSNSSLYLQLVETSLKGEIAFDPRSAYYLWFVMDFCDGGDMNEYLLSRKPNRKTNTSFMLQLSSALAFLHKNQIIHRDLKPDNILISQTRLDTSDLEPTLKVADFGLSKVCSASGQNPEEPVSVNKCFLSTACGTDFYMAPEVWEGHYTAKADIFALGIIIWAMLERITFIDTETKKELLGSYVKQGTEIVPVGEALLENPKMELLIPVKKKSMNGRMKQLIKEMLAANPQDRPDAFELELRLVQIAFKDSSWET
inactive: [1] -0.079 | [2] 0.031 | [3] -0.265 | [4] 0.068 | Nexturastat A -0.077 | vemurafenib 0.026 | [5] 0 | [6] 0.03 | givinostat 0.034 | barasertib 0.055

PNPLA4 (UniProt P41247)
active: givinostat 1.1
inactive: [1] 0.418 | [2] -0.04 | [3] 0.409 | [4] 0.273 | vemurafenib -0.093 | [5] -0.025 | [6] -0.277 | barasertib 0.042

PPP2R5C isoform 5 (UniProt Q13362)
inactive: [1] 0.001 | [2] -0.045 | [3] 0.012 | [4] 0.052 | Nexturastat A -0.171 | vemurafenib 0.066 | [5] 0.038 | [6] 0.032 | givinostat 0.059 | barasertib 0.018

PKN1 isoform 2 (UniProt Q16512)
Chain of UniProt Q16512 (Q16512 whole entry, looked up): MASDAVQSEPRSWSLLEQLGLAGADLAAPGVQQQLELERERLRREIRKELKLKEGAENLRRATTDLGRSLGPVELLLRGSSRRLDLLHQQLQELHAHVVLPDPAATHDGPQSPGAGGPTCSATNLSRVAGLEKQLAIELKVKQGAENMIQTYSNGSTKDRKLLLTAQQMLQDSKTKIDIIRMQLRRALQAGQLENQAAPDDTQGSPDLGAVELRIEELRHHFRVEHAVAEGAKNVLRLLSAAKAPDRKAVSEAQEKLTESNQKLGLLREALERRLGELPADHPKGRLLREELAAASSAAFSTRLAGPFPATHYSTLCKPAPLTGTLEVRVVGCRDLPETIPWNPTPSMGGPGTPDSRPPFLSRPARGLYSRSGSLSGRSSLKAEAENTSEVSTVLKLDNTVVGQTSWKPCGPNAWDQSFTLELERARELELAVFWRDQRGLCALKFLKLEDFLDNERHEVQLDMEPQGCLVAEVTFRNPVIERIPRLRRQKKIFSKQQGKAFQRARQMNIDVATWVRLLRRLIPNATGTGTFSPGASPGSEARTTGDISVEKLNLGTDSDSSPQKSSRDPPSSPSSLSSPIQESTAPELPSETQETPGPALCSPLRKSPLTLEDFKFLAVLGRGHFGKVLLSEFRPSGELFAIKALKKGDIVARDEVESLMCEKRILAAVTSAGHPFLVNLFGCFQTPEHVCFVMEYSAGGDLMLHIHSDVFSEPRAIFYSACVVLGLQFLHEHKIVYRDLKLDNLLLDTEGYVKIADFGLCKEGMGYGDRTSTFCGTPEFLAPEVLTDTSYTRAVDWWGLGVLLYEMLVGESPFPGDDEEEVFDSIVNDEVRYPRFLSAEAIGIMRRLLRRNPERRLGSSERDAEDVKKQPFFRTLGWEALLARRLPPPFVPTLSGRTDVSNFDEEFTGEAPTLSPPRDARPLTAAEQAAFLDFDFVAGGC
inactive: [1] 0.01 | [2] 0.002 | [3] 0.019 | [4] 0.014 | Nexturastat A 0.053 | vemurafenib 0.023 | [5] 0.03 | [6] 0.022 | givinostat 0.059 | barasertib 0.03

PRKCG (UniProt P05129)
inactive: [1] 0.085 | [2] -0.117 | [3] -0.058 | [4] 0.021 | Nexturastat A -0.08 | vemurafenib -0.041 | [5] 0.034 | [6] 0.019 | givinostat -0.316 | barasertib -0.094

PARP16 isoform 3 (UniProt Q8N5Y8)
inactive: [1] 0.066 | [4] 0 | Nexturastat A 0.022 | vemurafenib -0.06 | [5] 0.132 | [6] -0.016 | givinostat 0.04 | barasertib 0.032
active: [3] 0.298

PIK3CD (UniProt O00329)
inactive: [1] 0.042 | [2] 0.079 | [3] 0.018 | [4] -0.04 | Nexturastat A -0.1 | vemurafenib -0.051 | [5] -0.156 | givinostat -0.013 | barasertib 0.096

PRKAG1 isoform 3 (UniProt P54619)
Chain of UniProt P54619 (P54619 whole entry, looked up): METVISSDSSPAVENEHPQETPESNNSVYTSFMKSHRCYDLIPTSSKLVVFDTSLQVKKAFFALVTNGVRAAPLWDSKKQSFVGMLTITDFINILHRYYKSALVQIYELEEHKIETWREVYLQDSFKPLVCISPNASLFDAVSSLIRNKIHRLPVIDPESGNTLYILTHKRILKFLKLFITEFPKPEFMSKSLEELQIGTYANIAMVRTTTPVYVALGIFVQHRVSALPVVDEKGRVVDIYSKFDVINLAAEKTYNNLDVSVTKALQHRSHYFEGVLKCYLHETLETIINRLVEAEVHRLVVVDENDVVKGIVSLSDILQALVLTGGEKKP
inactive: [1] -0.042 | [2] -0.006 | [3] 0.007 | [4] 0.037 | Nexturastat A -0.01 | vemurafenib 0.026 | [5] 0.002 | [6] -0.026 | givinostat 0.014 | barasertib 0.013

PXK (UniProt Q7Z7A4)
inactive: [1] 0.017 | [2] -0.059 | [3] -0.041 | [4] 0.011 | Nexturastat A -0.018 | vemurafenib 0.017 | [5] 0.071 | [6] -0.046 | givinostat 0.022 | barasertib 0.002

PTTG1IP (UniProt P53801)
inactive: [1] 0.122 | [3] -0.107 | [4] -0.062 | Nexturastat A -0.024 | vemurafenib -0.059 | [5] 0.02 | [6] 0.008 | givinostat -0.124 | barasertib -0.025

PNPLA8 (UniProt Q9NP80)
inactive: [1] 0.001 | [2] 0.026 | [3] 0.007 | [4] -0.027 | Nexturastat A 0.041 | vemurafenib -0.002 | [5] -0.005 | [6] 0.084 | givinostat 0.067 | barasertib 0.066

PRKAB1 (UniProt Q9Y478)
inactive: [1] -0.055 | [2] 0.026 | [3] 0.022 | [4] 0.01 | Nexturastat A -0.002 | vemurafenib 0.031 | [5] 0.017 | [6] 0.109 | givinostat 0.08 | barasertib 0.026

PDSS2 (UniProt Q86YH6)
Chain of UniProt Q86YH6 (Q86YH6 whole entry, looked up): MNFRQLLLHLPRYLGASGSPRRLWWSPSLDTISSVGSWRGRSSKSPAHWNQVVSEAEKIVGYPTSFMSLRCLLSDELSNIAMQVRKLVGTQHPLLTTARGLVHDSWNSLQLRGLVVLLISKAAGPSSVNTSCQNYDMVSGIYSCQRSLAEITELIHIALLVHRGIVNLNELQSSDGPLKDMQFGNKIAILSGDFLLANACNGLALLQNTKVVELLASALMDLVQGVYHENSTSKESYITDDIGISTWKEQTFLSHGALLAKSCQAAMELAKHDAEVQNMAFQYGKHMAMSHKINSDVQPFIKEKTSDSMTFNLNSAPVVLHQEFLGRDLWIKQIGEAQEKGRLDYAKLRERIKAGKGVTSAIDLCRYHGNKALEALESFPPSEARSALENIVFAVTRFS
inactive: [1] -0.215 | [2] 0.017 | [3] 0.093 | [4] -0.083 | Nexturastat A -0.126 | vemurafenib -0.03 | [5] 0.244 | givinostat -0.046 | barasertib 0.027

PHKA1 (UniProt P46020)
inactive: [1] -0.027 | [2] -0.155 | [3] -0.062 | [4] -0.033 | Nexturastat A 0.047 | [5] 0.019 | [6] 0.076 | givinostat -0.024 | barasertib -0.133

POM121 (UniProt Q96HA1)
inactive: [1] -0.045 | [2] -0.032 | [3] -0.056 | [4] -0.074 | Nexturastat A 0.117 | vemurafenib -0.039 | [5] 0.007 | givinostat 0.119 | barasertib 0.111
